Rows were chosen to be rich in hits. Some 1.6% of all compounds tested hit in one or more screens of this group.
KCNQ2 enhance – potentiators of rat KCNQ2 potassium channel. Potassium voltage-gated channel subfamily KQT member 2 (Rattus norvegicus), O88943. CHO-K1 KCNQ2, FluxOR thallium flux fluorescence; active compounds read high. B-score at 10 µM. 310,000 compounds, 0.54% hits;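 active = fluorescence ratio B-score at least 3 SD of library B-scores, with initial fluorescence B-score within 3 of them, cut at about 5.3 in these data; same plate scores as AID 2156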;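 also: B-score of peak minus minimum over baseline fluorescence ratio after K+ and Tl+ stimulus; positive B-score means potentiation of KCNQ2 with more thallium influx and brighter signal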
Target sequence (O88943 whole entry, looked up): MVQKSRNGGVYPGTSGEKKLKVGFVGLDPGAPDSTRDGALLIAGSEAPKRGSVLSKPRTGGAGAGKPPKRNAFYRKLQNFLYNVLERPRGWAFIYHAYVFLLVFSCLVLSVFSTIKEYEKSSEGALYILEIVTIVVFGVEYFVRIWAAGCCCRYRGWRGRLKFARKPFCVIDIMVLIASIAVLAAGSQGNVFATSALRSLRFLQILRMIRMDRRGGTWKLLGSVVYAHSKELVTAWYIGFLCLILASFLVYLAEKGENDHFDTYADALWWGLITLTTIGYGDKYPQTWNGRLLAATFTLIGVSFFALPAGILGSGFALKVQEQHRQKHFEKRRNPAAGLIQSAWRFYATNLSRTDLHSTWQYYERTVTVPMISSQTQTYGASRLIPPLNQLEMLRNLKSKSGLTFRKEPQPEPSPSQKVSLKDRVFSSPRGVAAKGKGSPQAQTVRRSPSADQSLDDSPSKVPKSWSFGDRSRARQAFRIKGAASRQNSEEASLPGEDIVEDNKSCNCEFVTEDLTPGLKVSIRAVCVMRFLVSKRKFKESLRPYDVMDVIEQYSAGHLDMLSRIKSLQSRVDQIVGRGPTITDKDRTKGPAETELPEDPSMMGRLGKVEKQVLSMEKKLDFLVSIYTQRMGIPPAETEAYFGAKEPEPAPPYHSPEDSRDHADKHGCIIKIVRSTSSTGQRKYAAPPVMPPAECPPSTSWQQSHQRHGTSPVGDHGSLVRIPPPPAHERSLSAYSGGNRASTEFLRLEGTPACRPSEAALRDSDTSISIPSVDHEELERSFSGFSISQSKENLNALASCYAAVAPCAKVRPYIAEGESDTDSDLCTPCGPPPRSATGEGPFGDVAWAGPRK
KCNQ2 block – rat KCNQ2 potassium channel inhibitors, primary screen, cell-based, CHO-K1, FluxOR thallium flux, B-score | Potassium voltage-gated channel subfamily KQT member 2 (Rattus norvegicus), O88943 | 20 min; active compounds read low | B-score at 10 µM | 310,000 compounds, 1.1% hits;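 active = fluorescence ratio B-score at most minus 3 library SDs, with starting brightness B-score within 2 library SDs, cut at about -5.5 in these data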
Kir21 conf inh – mouse Kir2.1 channel blockers, retest, confirmation, cell-based, FluxOR thallium flux, duplicate | shares compounds with KCNQ2 enhance | Kir2.1-expressing cells, FluxOR thallium flux fluorescence; active compounds read low | Tl flux remaining, % of negative control (active compounds read low), % at 10 µM | 2,300 compounds, 41% hits | AID 2032, 2009;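 active = Primary-screen hit whose thallium flux fell at least 3 control SD below untreated wells in both duplicates, with normal baseline fluorescence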;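 also: 0% = blank wells without stimulus and 100% = stimulated no-compound controls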
HEK293 ctr – parental HEK293 activity in Kir2.1 inhibitor counter-screen. shares compounds with KCNQ2 enhance. 2,300 compounds, 19% hits. parental HEK293 cells, FluxOR thallium flux fluorescence; 0% = unstimulated blank wells. FluxOR signal as % of negative control (100 = no effect), % at 10 µM;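 active = dye signal at least 3 control SD above or below untreated wells in both duplicates, raw fluorescence within 3, either direction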;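 also: percent is based on the flux ratio of peak minus minimum fluorescence over baseline F0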
CHO-K1 ctr – nonspecific thallium flux increase in parental CHO-K1, confirmation, counter-screen for KCNQ2 potentiator project, cell-based, FluxOR thallium flux, duplicate; shares compounds with KCNQ2 enhance; parental CHO-K1 cells, FluxOR thallium flux fluorescence; zero = vehicle mean+3SD, 100% = vehicle-minus-blank window; activity increase over 3SD of controls, % at 10 µM; 1,200 compounds, 43% hits; AID 2282, 2010;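 active = signal rise of at least 3 SD above the untreated control mean, in both duplicate wells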;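 also: counter screen of KCNQ2 potentiator hits so any rise reflects channel-independent effects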
KCNQ1 pot spec – human KCNQ1 channel potentiation off-target, confirmation, selectivity assay for KCNQ2 potentiator project, cell-based, CHO, FluxOR thallium flux; CHO KCNQ1 stable, FluxOR thallium flux fluorescence; beyond 3SD, as % of vehicle-control signal; shares compounds with KCNQ2 enhance; 1,200 compounds, 28% hits; activation over 3SD threshold, % at 10 µM; AID 2283, 2010;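 active = fluorescence ratio rise of at least 3 SD of vehicle wells above their mean, in both replicate wells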;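 also: 0% = vehicle mean plus 3 SD and 100% = vehicle minus unstimulated blank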
KCNQ2 pot conf – rat KCNQ2 channel potentiators, confirmation, cell-based, CHO, FluxOR thallium flux, duplicate. shares compounds with KCNQ2 enhance. CHO-KCNQ2 cells, FluxOR thallium flux fluorescence. potentiation, less the hit threshold, % at 10 µM. 1,200 compounds, 68% hits;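 active = fluorescence ratio rising 3 SD or more over the vehicle control mean in both replicates, plus primary screen hit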;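 also: peak minus minimum thallium fluorescence divided by baseline after K/Tl stimulus; 0% = vehicle mean plus 3 SD and 100% = vehicle minus unstimulated blank difference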
Kir21 spec – mouse Kir2.1 channel activation off-target, confirmation, selectivity assay for KCNQ2 potentiator project, cell-based, HEK293, FluxOR thallium flux; activity over 3SD threshold, % at 10 µM; 1,200 compounds, 2% hits; AID 2345, 2010; HEK293 Kir2.1, FluxOR thallium flux fluorescence; shares compounds with KCNQ2 enhance;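 active = fluorescence ratio rise of at least 3 SD above the vehicle-control mean, seen in both replicates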;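 also: 0% = vehicle mean plus 3 SD and 100% = vehicle minus no-stimulus blank window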
KCNQ2 W236L pot – potentiators of retigabine-insensitive KCNQ2 W236L, mechanism study for KCNQ2 potentiator project, cell-based, rat KCNQ2 W236L, CHO, automated patch clamp. automated patch clamp current. 940 compounds, 10% hits. current increase over 3SD of negative controls (%), active compounds read high, % at 25 µM. AID 2558, 2010. shares compounds with KCNQ2 enhance;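 active = current increase at least 3 SD of the untreated controls above them in both duplicate recordings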
* = called active by the depositor; i = inactive; · = not tested or not shown.

SMILES	KCNQ2 enhance	KCNQ2 block	Kir21 conf inh	HEK293 ctr	others
O=C1CCN(CCCc2ccccc2)CCN1[C@H](CO)Cc1ccccc1	0.4	i	·	·
COc1ccccc1/C=C(/C(=O)OCC(=O)Nc1cc(C)ccc1C)c1ccccc1	·	i	·	·
O=C(COC(=O)CN1C(=O)c2ccccc2C1=O)NC1CCCCC1	0.04	i	·	·
S=c1nccc(-c2ccc(Cl)cc2)[nH]1	·	i	·	·
CN(C)c1ccc(/C=C(\C#N)C(=O)c2ccccc2)cc1	1.3	i	·	·
CC(C)(C)OC(=O)N1CCC[C@H]1c1nnc(SCc2cccc(Cl)c2)o1	·	i	54%*	i
COc1cc2ncc(S(=O)(=O)c3ccccc3)c(N3CCCC(C)C3)c2cc1OC (centres undefined)	·	i	·	·
CCCCCCNC(=O)Nc1ccccc1	5.9*	i	i	i	CHO-K1 ctr=-8;KCNQ1 pot spec=-11;KCNQ2 pot conf=3.7*;Kir21 spec=-24;KCNQ2 W236L pot=i
COCc1ccc(CN2CCCC(C(=O)Nc3ccccc3-c3ccc(OC)cc3)C2)o1 (centres undefined)	0.15	i	·	·
O=C1COc2ccc(S(=O)(=O)Nc3cccc(Cl)c3)cc2N1	·	i	·	·
CCc1nc(SCC(=O)Nc2cc(C)on2)c2c(=O)n(C)c(=O)n(C)c2n1	0.93	i	·	·
CCCCOc1ccc(CCC(=O)N/N=C/c2ccco2)cc1	9.1*	i	i	i	CHO-K1 ctr=47*;KCNQ1 pot spec=65*;KCNQ2 pot conf=33*;Kir21 spec=-38;KCNQ2 W236L pot=i
CC1c2ccsc2CCN1S(=O)(=O)c1ccccc1 (centres undefined)	0.51	i	52%*	i
CC(C)(C)c1ccc(OCCC(=O)OCC(=O)Nc2ccc(N3CCOCC3)cc2)cc1	5.5*	i	i	i	CHO-K1 ctr=15*;KCNQ1 pot spec=-11;KCNQ2 pot conf=-12;Kir21 spec=-38;KCNQ2 W236L pot=i
NC(=NCc1ccco1)NC(=O)c1ccc(Cl)cc1	7*	i	i	i	CHO-K1 ctr=2.6*;KCNQ1 pot spec=-22;KCNQ2 pot conf=51*;Kir21 spec=-49;KCNQ2 W236L pot=i
Cc1ccc(CNCC(O)(c2ccccc2)c2ccccc2)cc1	·	i	42%*	i
O=C(Nc1scc(-c2ccccc2)c1C(=O)O)c1ccccc1F	·	i	·	·
CCOC(=O)CNC(=O)COc1ccc(Cl)cc1Br	·	i	·	·
Cc1cc(C(F)(F)F)nc(SCC(=O)Nc2ccccc2)n1	0.13	i	·	·
O=C(CCC1CCCCC1)NCc1cccs1	7.4*	i	i	i	CHO-K1 ctr=54*;KCNQ1 pot spec=-12;KCNQ2 pot conf=15*;Kir21 spec=-22;KCNQ2 W236L pot=i
COC(=O)c1ccc(Oc2c(F)c(F)nc(N3CCOCC3)c2F)cc1	·	i	·	·
COc1cc(/C=C2\SC(=S)N(CCCCC(=O)O)C2=O)ccc1OS(=O)(=O)c1ccc(C)cc1	·	i	·	·
CCN(CC)CCn1c(=N)n(CC(O)COc2cccc(C)c2)c2ccccc21 (centres undefined)	·	i	56%*	i
Cc1ccc2[nH]cc(S(=O)(=O)c3ccc(C)c(C)c3)c(=O)c2c1	0.37	i	·	·
CN1CCN(CC(O)COc2ccc(Cl)cc2)CC1 (centres undefined)	0.21	i	·	·
SMILES	KCNQ2 enhance	KCNQ2 block	Kir21 conf inh	HEK293 ctr	others
COc1ccc(OC)c(C2=C/C(=C/c3ccccn3)C(=O)O2)c1	·	i	·	·
Cn1c(C(=O)NCCc2c[nH]c3ccccc23)cc2sccc21	·	i	·	·
Cc1cc(C)cc(OCC(=O)OCC(=O)N(C)CC(=O)Nc2ccc(F)cc2)c1	8.3*	i	i	i	CHO-K1 ctr=18*;KCNQ1 pot spec=-8;KCNQ2 pot conf=19*;Kir21 spec=-36;KCNQ2 W236L pot=i
O=C(c1ccco1)N1CCN(CCOCCOc2cccc3ccccc23)CC1	0.35	i	·	·
Cc1ccc(S(=O)(=O)N(CC(=O)NCc2ccncc2)Cc2ccc(F)cc2)cc1	·	i	·	·
COC(=O)c1c2c(nc3ccccc13)CCC2	0.42	i	·	·
CCc1ccc(-c2cc(C)no2)cc1S(=O)(=O)NCCc1ccc(OC)c(OC)c1	0.68	i	·	·
CC1=C(C(=O)OCC2CCCCC2)C(c2cccc(O)c2)NC(=O)N1 (centres undefined)	17*	i	i	i	CHO-K1 ctr=-11;KCNQ1 pot spec=-21;KCNQ2 pot conf=58*;Kir21 spec=-45;KCNQ2 W236L pot=34%*
O=C1NC(Cc2ccccc2)C(=O)N1Cc1cc([N+](=O)[O-])cc2c1OCOC2 (centres undefined)	·	i	·	·
CCOC(=O)c1[nH]c2ccc(Br)cc2c1NC(=O)CCN1CCCC(C)(C)C1	1.7	i	·	·
Cc1nnc(C)n1/N=C/c1cc(Br)cc(Br)c1O	11*	i	i	i	CHO-K1 ctr=-23;KCNQ1 pot spec=41*;KCNQ2 pot conf=17*;Kir21 spec=-30;KCNQ2 W236L pot=i
Cc1nn(-c2ccccc2)c(Cl)c1/C=N/NC(=O)OC(C)(C)C	·	i	·	·
CCc1ccc(OCC(=O)NC2CCCCC2)c(Br)c1	23*	i	i	i	CHO-K1 ctr=138*;KCNQ1 pot spec=-16;KCNQ2 pot conf=72*;Kir21 spec=-44;KCNQ2 W236L pot=i
CN(C)CCCn1cnc2c(c1=N)C(c1ccccc1)c1ccc3ccccc3c1O2 (centres undefined)	·	i	i	i
CCC1(c2ccccc2)NC(=S)N(c2ccc(C)c(C)c2)N1 (centres undefined)	13*	i	i	435%*	CHO-K1 ctr=-5;KCNQ1 pot spec=-18;KCNQ2 pot conf=55*;Kir21 spec=-19;KCNQ2 W236L pot=i
O=[N+]([O-])c1ccc(O)c2ncccc12	8.7*	i	i	i	CHO-K1 ctr=36*;KCNQ1 pot spec=-5;KCNQ2 pot conf=34*;Kir21 spec=-26;KCNQ2 W236L pot=i
C=CCc1ccccc1OCCNCc1ccccc1	·	i	32%*	i
C=CCNCc1cccn1-c1sc2c(c1C#N)CCCC2	0.43	i	·	·
O=C(Nc1ccccc1NS(=O)(=O)c1ccc(F)cc1)C1CCC1	·	i	·	·
O=Cc1ccc(-c2ccccc2OC(F)(F)F)o1	6.6*	i	i	i	CHO-K1 ctr=-6;KCNQ1 pot spec=-16;KCNQ2 pot conf=-7;Kir21 spec=-18
Cc1cccc(N2CCN(S(=O)(=O)c3c(C)[nH]c(C)c3C(=O)N3CCCC3)CC2)c1C	·	i	·	·
CCN1C(=O)N(S(=O)(=O)c2ccc(C)cc2)[C@@H](c2ccccc2)C(C(=O)OC)=C1C	·	i	·	·
O=C1c2ccccc2C(=O)N1CCc1csc(-c2cccc(F)c2)n1	·	i	·	·
O=C(/C=C/c1cccc(F)c1)NC1CCN(Cc2ccccc2)CC1	0.69	i	·	·

Screens deposited in PubChem BioAssay by Johns Hopkins Ion Channel Center.
